The whole screen tested about 290,000 compounds, of which about 11,000 (3.8%) were called active.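 The calls were made as follows: active = mean replicate inhibition above about 79%, with every replicate also reaching it (limit read from the data); inconclusive = only one of the two criteria met; inactive = mean below limit and not every replicate reaching it.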 The sample as a whole holds a higher share of actives than the screen did.

Inhibition data for 96 molecules are collected here from PubChem BioAssay AID485317 (Broad Institute, 2010).

Chain of FAD-linked sulfhydryl oxidase ALR (Homo sapiens) (P55789 whole entry, looked up): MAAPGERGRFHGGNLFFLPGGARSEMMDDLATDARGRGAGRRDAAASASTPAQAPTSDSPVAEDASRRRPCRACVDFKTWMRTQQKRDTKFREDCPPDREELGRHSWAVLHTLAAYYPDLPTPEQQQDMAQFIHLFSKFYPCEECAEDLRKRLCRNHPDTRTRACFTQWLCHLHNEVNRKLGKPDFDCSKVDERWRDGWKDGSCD

The assay has as its target FAD-linked sulfhydryl oxidase ALR (Homo sapiens) (UniProt P55789). Kind of assay: inhibitors of human ALR sulfhydryl oxidase, primary screen, biochemical, H2O2 detection, HRP-luminol luminescence, single point (AID 485317). The conditions noted are these: purified ALR, DTT oxidation, active compounds read high, concentration not given here.
What is called inhibition is the relative decrease from the control value, in per cent. In the case of `Cc1cc(NC(=O)CSc2nc(C(C)C)nc3sc4c(c23)CCC(C)C4)no1` (stereo unspecified), the inhibition was -10.2% (inactive).

`COc1ccccc1-c1nn(Cc2ccccc2)cc1C(=O)N1CCN(c2ncccn2)CC1`: the inhibition is 1.87% (inactive).

As for `CCN(CC(=O)Nc1ccc(NC(C)=O)cc1)C(=O)CSC(=S)N1CCCC1`, the inhibition is -0.0599% (inactive). For `COC(=O)c1cccc(C(=O)N2CCC(CCC(=O)NCc3ccc(F)cc3)CC2)c1`, the inhibition is -3.28% (inactive). Regarding `CC(C)(C)NC(=O)CSC(=Nc1ccccc1F)NC#N`, the inhibition is 98.7% (active). Turning to `O=C(CCNC(=O)c1ccccc1Cl)NN=Cc1ccco1`, the inhibition is -3.45% (inactive).

As to `O=C(CN1CCC(O)(c2ccccc2)CC1)Nc1ccc2c(c1)OCCO2`, the inhibition was -15.8% (inactive). As for `CC(=O)Nc1ccc(NS(=O)(=O)c2ccc3c(c2)NC(=O)CC(=O)N3)cc1`, the inhibition was -6.71% (inactive). For `Cc1cs/c(=N\N=C\c2ccc(O)cc2)n1Cc1ccco1`, the inhibition is 98.6% (active).

For the molecule `COc1ccccc1S(=O)(=O)NCc1ccc(C(=O)N(C)Cc2ccc(F)cc2)cc1`, the inhibition was -4.34% (inactive).

For `O=C(NC(CC(=O)N1CCN(c2ccccc2)CC1)c1ccccc1)c1ccccc1Cl` (stereo unspecified), the inhibition was 22.4% (inactive). With `O=C(NCCC1CCCCN1S(=O)(=O)c1ccc(F)cc1)C(=O)NC1CC1` (stereo unspecified) the figure was -2.2% (inactive); with `COc1ccc(NC(=O)CCC(=O)N2CCN(S(=O)(=O)c3ccc(C)cc3)CC2)c(OC)c1`, -6.29% (inactive).

In the case of `Cn1nnnc1SCC(=O)Nc1cccc(S(=O)(=O)N2CCCCC2)c1`, the inhibition was -1.39% (inactive). For `CC1CCN(C(=O)c2cccc(S(=O)(=O)N3CCCc4ccccc43)c2)CC1`, the inhibition is -15.4% (inactive).

Turning to `C=CC[C@@H](CC(=O)N[C@H](CO)Cc1ccccc1)C(=O)N[C@H](C)COC(=O)[C@@H](CC=C)Cc1ccc(F)cc1`, the inhibition is 2.31% (inactive). As for `CC1(C)O[C@@H]2[C@H](O1)[C@@H](COS(=O)(=O)O)O[C@H]2n1ccc(=O)[nH]c1=O`, the inhibition was -0.754% (inactive).

As to `CNC(=O)CN1C(=O)c2ccccc2S1(=O)=O`, the inhibition was 96.2% (active). Consider `S=c1[nH]nc(COc2ccccc2)n1-c1ccccc1`, for which the inhibition was 31.7% (inactive). Regarding `Cc1ccc(S(=O)(=O)N2CCN(C(=O)Cn3c(=O)cnc4ccccc43)CC2)c(C)c1`, the inhibition was -23.6% (inactive). For the molecule `COc1ccc(S(=O)(=O)Nc2ccc3c(c2)OCO3)cc1Cl`, the inhibition is 9.92% (inactive). On to `CC(=O)NNc1cc(=O)c2c(=O)n(C)c(=O)n(C)c2[nH]1`, for which the inhibition was 90.2% (active). For the molecule `Cc1c(C)c(C)c(S(=O)(=O)NCCc2ccccn2)c(C)c1C`, the inhibition was 3.53% (inactive). For `CCOC(=O)c1cc(C)nc(S(C)(=O)=O)c1C#N` the value was 15.5% (inactive); for `CC(=O)NC1CC2CCCC(C1)N2CC(=O)Nc1ccccc1` (stereo unspecified), -9.69% (inactive); for `Cc1ccc(S(=O)(=O)NCC(=O)NNC(=O)c2ccc(Br)cc2)cc1C`, -2.29% (inactive). With `Cc1ccccc1NC(=O)Nc1ccccc1N1CCCCC1` the figure was -4.73% (inactive); with `O=C(COc1ccccc1)N1CCN=C1SCc1cccc(F)c1`, 15.7% (inactive); with `O=[N+]([O-])c1ccc(S(=O)(=O)Nc2cccc(-c3ccc(N4CCCC4)nn3)c2)cc1`, 0.216% (inactive). For `CC[N+](C)(CC)CCC[n+]1c(-c2ccccc2)c2cc(N)ccc2c2ccc(N)cc21` the value was 90.7% (active); for `Cn1cccc1C(=O)OCC(=O)c1ccc(Br)s1`, 0.737% (inactive); for `Cc1c(C(C)CCCO)oc(=O)c2c1Oc1c(C)c(C(C)C[C@@H](C)O)oc(=O)c1C2` (stereo partly specified), -3.12% (inactive).

Regarding `O=C(N/N=C/c1ccc(O)c(O)c1)C1c2ccccc2Oc2ccccc21`, the inhibition is 99% (active). Consider `O=C(CSc1nnc(Nc2ccccc2F)s1)NC1CCCC1`, for which the inhibition was -1.36% (inactive). Regarding `Fc1ccc(-c2ccc(-c3nn4c(-c5ccco5)nnc4s3)o2)cc1`, the inhibition is 98.5% (active). In the case of `Oc1ccccc1C1=NN(c2ccccc2)C(c2ccccc2)C1` (stereo unspecified), the inhibition is 47.4% (inactive). For the molecule `O=c1[nH]nc(CSCc2ccccc2Cl)[nH]1`, the inhibition is -8.43% (inactive). As for `O=c1[nH]c(-c2ccccc2)c(-c2ccccc2)[nH]1`, the inhibition is 98.6% (active). With `COc1cc(/C=C(\C#N)C(=O)Nc2ccc3ccccc3c2)c([N+](=O)[O-])cc1OC`, the inhibition was -17.7% (inactive). With `CCOc1ccccc1NC(=O)Cc1cccs1` the figure was -14.8% (inactive); with `CC1CC1C(=O)OCC(=O)Nc1cccc(F)c1` (stereo unspecified), -3.36% (inactive).

For the molecule `Cc1ccc(C2SCC(=O)N2c2ccccc2)cc1` (stereo unspecified), the inhibition is 98.3% (active). For `CCc1nc(SCC(=O)Nc2ccccc2OC)n[nH]1`, the inhibition is -18% (inactive).

For the molecule `COc1ccc2[nH]c3ccc(OC)cc3c2c1`, the inhibition is 97.3% (active). As to `CCCCNC(=S)NNC(=O)c1cc(C)on1`, the inhibition was 55.3% (inactive). For `S=c1[nH]nc(Nc2ccccc2)s1`, the inhibition is 98.6% (active). Take `O=C(O)CCC(=O)N(Cc1ccccc1)Cc1ccccc1`: the inhibition was -2.42% (inactive).

Regarding `O=c1[nH]c(SCc2cccc(F)c2)nc2ccccc12`, the inhibition is -17.9% (inactive). As to `COC(=O)/C=C\C(=O)Nc1cccc([N+](=O)[O-])c1`, the inhibition was 97.8% (active). In the case of `CCN1C(=O)[C@H]2[C@@H](c3ccc(SC4CCCCC4)c(OC)c3)N[C@@](Cc3ccccc3)(C(=O)OC)[C@H]2C1=O`, the inhibition was -5.65% (inactive). With `CCc1nnc(NC(=O)CSc2nnc(Cc3ccccc3)n2-c2ccc(OC)cc2)s1`, the inhibition is -14.6% (inactive). Take `C/C(=N\NC(=O)c1cccc(N2CCCC2=O)c1)c1ccc(N)cc1`: the inhibition was 99.1% (active). `COc1ccc2c(c1)CCNC2Cc1ccc(OC)c(O)c1` (stereo unspecified): the inhibition is 22% (inactive). On to `CCOC(=O)c1cccc(NC(=O)CCc2nnc3ccc(N4CCOCC4)nn23)c1`, for which the inhibition was 26.9% (inactive). Take `N#Cc1ccsc1NC(=O)CN1CCCCC1`: the inhibition was 3.1% (inactive).

For the molecule `CN(C)/C=C1/Nc2ccccc2C1=O`, the inhibition is 31.9% (inactive). Turning to `Cc1ccc(Cl)c(OCC(=O)N(C)CC(=O)Nc2ccc(N3CCOCC3)cc2)c1`, the inhibition is 52.9% (inactive). Consider `CCCCNC(=O)CCn1c(=S)[nH]c2cc3c(cc2c1=O)OCO3`, for which the inhibition is 5.42% (inactive). For `COc1ccc(-c2nc(CS(=O)(=O)CC(=O)NCc3cccc(Br)c3)c(C)o2)cc1` the value was 22.1% (inactive). For `COc1ccc(C(=O)NCc2ccccc2C)cc1S(=O)(=O)NC1CCCC1` the value was -15.1% (inactive); for `CCOc1cc(C(=S)N2CCOCC2)ccc1O`, 2.75% (inactive); for `COc1cc(OC)cc(-c2c(C#Cc3ccsc3)c3cc(-c4ccc(SC)cc4)ccc3n2C)c1`, -4.93% (inactive).

Regarding `O=C(CCN1C(=O)C2CCCCC2C1=O)Nc1ccc(OC(F)F)cc1` (stereo unspecified), the inhibition is -7.6% (inactive).

For the molecule `COc1ccccc1NC(=O)COC(=O)CNC(=O)C1CCCCC1`, the inhibition was -0.565% (inactive).

Regarding `CCC(=O)N1CCN=C1SCc1ccc(F)cc1`, the inhibition is 98.7% (active). For `O=C(NCCCN1CCOCC1)c1ccccc1NS(=O)(=O)c1ccc(F)cc1` the value was -11.8% (inactive). For `CCN(CC(=O)NCc1ccc(Cl)cc1)C(=O)c1c(C)noc1C` the value was -1.1% (inactive); for `CC(C)c1ccc(NC2CCCN(C(=O)c3ccncc3)C2)cc1` (stereo unspecified), 53.9% (inactive). For `CN1/C(=C\C(=O)c2cccnc2Cl)C(C)(C)c2ccccc21` the value was -13.8% (inactive). `O=S(=O)(NCC1CN(S(=O)(=O)c2ccc3c(c2)OCCO3)C1)c1c(F)cccc1F`: the inhibition was -2.88% (inactive).

For the molecule `Cc1ccc(N2C(=O)C(Cc3ccccc3)NC2=S)cc1` (stereo unspecified), the inhibition is 25.5% (inactive). In the case of `COC1=C/C(=C/c2c(N)n3nc(CC(=O)N4CCOCC4)sc3nc2=O)C=CC1=O`, the inhibition is 99.1% (active). With `Cc1cc(N2C(=O)C(O)=C(C(=O)c3ccc(C)o3)C2c2ccc(OCc3ccccc3)cc2)no1` (stereo unspecified) the figure was 38.2% (inactive).

As to `Cc1ccc(C)c(C(=O)COC(=O)Cn2[nH]c(=O)c3ccccc3c2=O)c1`, the inhibition was -2.55% (inactive). For `CC1CCCCC1NC(=O)c1cc(=O)[nH]c2ccccc12` (stereo unspecified), the inhibition is -38.4% (inactive). For the molecule `CC1=NNC(=O)C1Cc1c(Cl)cccc1Cl` (stereo unspecified), the inhibition was 13.8% (inactive). Take `COc1ccc(CCNC(=O)CS(=O)(=O)Cc2nc(-c3ccc(C)cc3)oc2C)cc1OC`: the inhibition is 21.5% (inactive). With `CN(CC(=O)Nc1ccc(Cl)cc1)CC(=O)Nc1cccc2ccccc12` the figure was 2.05% (inactive); with `CCC(=O)c1cc(F)ccc1OCC(=O)Nc1ccc2c(c1)OCCO2`, -1.15% (inactive); with `CC(=O)Nn1cc2c(=O)n(C)c(=O)n(C)c2c1`, -9.4% (inactive). With `CN(CC(=O)Nc1cccc(F)c1)C(=O)C1CC(=O)N(CCc2ccccc2)C1` (stereo unspecified) the figure was -3.35% (inactive); with `O=C1CSC(c2cccc(F)c2)N1c1ccccc1F` (stereo unspecified), 91.3% (active); with `COc1ccc(/C=N/NC(=O)c2cc(-c3cccc(C)c3)nc3ccccc23)cc1O`, 12.4% (inactive).

With `CC(C)CN(C(=O)COC(=O)c1ccc2ccccc2c1)c1c(N)n(Cc2ccccc2)c(=O)[nH]c1=O`, the inhibition is 1.44% (inactive).

For `COc1ccc(CNC(=O)COC(=O)c2sccc2C)cc1OC`, the inhibition is 2.29% (inactive). `Cc1csc(=NC(=O)c2ccccc2)n1CCO`: the inhibition is 99% (active). For the molecule `CCOc1ccc(S(=O)(=O)Nc2ccc(OC)nc2)cc1`, the inhibition was -0.795% (inactive). With `OCC(O)CN(c1ccccc1)c1ccccc1` (stereo unspecified), the inhibition was 99% (active).

Take `O=C(CSc1nc2[nH]c(=O)[nH]c(=O)c2s1)Nc1cccc(F)c1`: the inhibition was 98.7% (active). Consider `O=C1OC[C@@H]2CCCN2C(=O)[C@H](CC(=O)N(CCO)Cc2ccccc2)C/C=C\CC[C@@H]1Cc1ccc(F)cc1`, for which the inhibition is -10.6% (inactive). On to `O=C(CSc1ncn[nH]1)N/N=C/c1ccc(F)cc1`, for which the inhibition was -0.231% (inactive). With `Cc1ccc(CSCC(=O)N(C)CC(=O)Nc2cccc(F)c2)cc1` the figure was -16.3% (inactive); with `CC(=O)c1ccc2c(c1)c1ccccc1n2CC(C)C`, -8.57% (inactive); with `Cc1ccc(S(=O)(=O)Nc2nc(C)cc(-n3nc(C)cc3C)n2)cc1`, 7.83% (inactive). Regarding `CCC(O)C1CCN(Cc2cn(-c3ccc(OC)cc3)nc2-c2cccc(F)c2)CC1` (stereo unspecified), the inhibition was -36.1% (inactive). For `COc1ccccc1NC(=O)CC(NCCN(C)C)C(=O)O` (stereo unspecified), the inhibition is -8.47% (inactive).
